The list is not random: actives were taken first. Their share in the collection is about 0.79%.
phage Ecoli inh: growth loss of phage-infected E. coli, primary screen, RecBCD inhibitor project, absorbance, with phage, HTS | hit rate 0.26% among 360,000 | inhibition, % at 11.9 µM; in the data active means inhibition above about 11%
AI-2 QS modul: Vibrio harveyi AI-2 quorum sensing modulators, primary screen, JMH597 strain, luminescence/OD600 ratio | hit rate 0.4% among 300,000 | AID 2094, 2009 | activity change, % at 7.5 µM | Vibrio harveyi JMH597 AI-2 luminescence/OD600 ratio, 9 h; hits give low values; strain lacks LuxN and CqsS sensors; 0 = neutral-control median; in the data active means activity change below about -75%, passing the limit was not always enough; inconclusive means no clear call, values can overlap the other calls;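 further: luminescence divided by OD600 gain over 9 h not by final OD600 alone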
E coli growth-1: E. coli growth inhibition, primary screen, OD600. Escherichia coli growth, 23 h; hits give low values. OD600 absorbance (no concentration beside the values). hit rate 0.21% among 330,000. AID 1053175, 2014;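 active means OD600 absorbance below the run mean of sample wells minus 3.6 SD, in any replicate, cut at about 0.56 in these data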
Tat transport: E. coli Tat export inhibitors, primary screen, MC4100, TorA-mCherry reporter, fluorescence, single point | inhibition, % at 10 µM | hit rate 0.036% among 340,000;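 active means mean replicate inhibition at least 50% and at least half of replicates individually reaching 50%; inconclusive means only one of the two criteria met; inactive means neither criterion met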;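 further: exported cargo escapes ClpAP degradation while cytoplasmic cargo is degraded and loses fluorescence; 0% = median of neutral control wells and 100% = median of NaSCN control wells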
E coli growth-2: E. coli V3065 growth inhibition, primary screen, counter-screen for AddAB inhibitor project, absorbance, OD600; inhibition, % at 11.9 µM; 18 h; AID 449728, 2010; hit rate 0.27% among 330,000;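 active means inhibition above the campaign's mean inhibition across all tested compounds plus 3 SD, cut at about 9.9% in these data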;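 further: uninfected addAB+ strain grown without phage in ampicillin broth; 0% = DMSO wells and 100% = ciprofloxacin 0.95 µg/ml wells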
AddAB inh: growth inhibition of E. coli expressing H. pylori AddAB, primary screen, AddAB inhibitor project, absorbance; inhibition, % at 11.9 µM; hit rate 0.29% among 330,000; AID 435030, 2010; in the data active means inhibition above about 12%;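 further: 0% = vehicle wells of infected cells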
JMH597 growth: Vibrio harveyi growth inhibition, confirmation, counter-screen for AI-2 quorum sensing project, JMH597 strain, OD600 absorbance. shares compounds with AI-2 QS modul. 9 h; lacks LuxN and CqsS sensors. growth inhibition, % at 7.5 µM. hit rate 1% among 750. AID 2726, 2010;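 active means every replicate shows growth inhibition above 50%; inconclusive means at least half, but not all, replicates pass that cutoff; inactive means fewer than half of replicates pass it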
BB721 lum counter: luminescence inhibition in constitutive-on V. harveyi, confirmation, counter-screen for LuxS inhibitor project, strain BB721, luminescence readout; shares compounds with AI-2 QS modul; Vibrio harveyi BB721 luminescence, 9 h; inhibition, % at 7.5 µM; hit rate 95% among 750;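 active means inhibition above about 80% in every replicate, not just on average, limit read from the data; inconclusive means at least half of replicates past the limit, but not all; inactive means fewer than half of replicates past the limit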
BB721 growth rt: growth inhibition of V. harveyi BB721, confirmation, cytotoxicity control for AI-2 quorum sensing inhibitors, strain BB721, absorbance OD600; growth inhibition, % at 7.5 µM; Vibrio harveyi BB721 growth, 9 h; shares compounds with AI-2 QS modul; hit rate 3% among 750;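 active means every replicate shows growth inhibition above 50%; inconclusive means at least half but not all replicates above 50% inhibition; inactive means under half of replicates above 50% inhibition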
JMH597 AI-2 mod: Vibrio harveyi AI-2 signaling luminescence modulation – JMH597 strain, confirmation. hit rate 97% among 750. shares compounds with AI-2 QS modul. inhibition, % at 7.5 µM. Vibrio harveyi JMH597 AI-2 quorum sensing luminescence, 9 h; luxN and CqsS knockout, AI-2 only. AID 2736, 2010;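 active means every replicate shows more than 75% inhibition of signal versus neutral control wells; inconclusive means half to three quarters of replicates exceed 75% inhibition; inactive means fewer than half of replicates exceed 75% inhibition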
* hit, by the source's call; ? = inconclusive; nt = no result shown.

SMILES | phage Ecoli inh | AI-2 QS modul | E coli growth-1 | Tat transport | E coli growth-2 | AddAB inh | JMH597 growth | BB721 lum counter | BB721 growth rt | JMH597 AI-2 mod
N/C(=N\OC(=O)CCCOc1ccccc1)c1ccccc1 | 4 | -83* | 0.71 | 1 | 0 | 0 | 3 | 92* | 5 | 93*
CCN1C(=O)C2C(c3ccc(C)cc3)N3C(=O)N(c4cccc(F)c4)C(=O)[C@@]3(Cc3ccc(Cl)cc3)C2C1=O (some centres not stated) | nt | nt | 0.68 | nt | nt | nt | nt | nt | nt | nt
O=C1NC(c2ccccc2)COC(=O)C(Cc2ccc(F)cc2)CC=CCC1CC(=O)N(CCO)Cc1ccccc1 (configuration not stated) | nt | nt | 0.67 | nt | nt | nt | nt | nt | nt | nt
CC(=O)c1cccc(NC(=O)COC(=O)c2n[nH]c3ccccc23)c1 | 3 | -81* | 0.69 | -2 | -2 | 2 | 11 | 95* | -3 | 97*
CC(C)(C)c1ccc(OCC(=O)N2CCN(c3ccccn3)CC2)cc1 | 2 | nt | 0.6 | 3 | 1 | 0 | nt | nt | nt | nt
COc1ccc(C(=O)Cn2nnc(-c3cccs3)n2)cc1 | 5 | -81* | 0.7 | 26 | 1 | 3 | 24 | 93* | -11 | 96*
O=C(Nc1ccc(Cc2ccncc2)cc1)c1cccc([N+](=O)[O-])c1 | 3 | 2 | 0.67 | 5 | 2 | 2 | nt | nt | nt | nt
CC(=O)Nc1ccc(S(=O)(=O)Nc2ccc3c(c2)OCCO3)cc1Cl | 1 | -97* | nt | -7 | -2 | 2 | 5 | 99* | -35 | 100*
COc1ccc(OCC(=O)Nc2ccc(S(=O)(=O)N3CCCC3)cc2)cc1 | 3 | ? | 0.62 | 0 | -1 | 3 | 24 | 95* | 28 | 99*
O=C(COc1ccccc1)Nc1ccc(S(=O)(=O)NCc2ccco2)cc1 | 2 | -97* | 0.61 | 2 | 4 | 1 | 13 | 100* | -57 | 100*
C(=C\c1nc(-c2ccccc2)no1)/c1ccccc1 | 2 | -88* | nt | -7 | -3 | -1 | 11 | 95* | 13 | 96*
COc1ccc(C(=O)NNC(=O)c2ccc3ccccc3c2O)cc1 | 3 | 24 | 0.69 | -8 | 3 | 5 | nt | nt | nt | nt
CCn1c(C)nc2cc(C(=O)N/N=C/c3cccc(OC)c3O)ccc21 | 7 | 0 | nt | 4 | -3 | 3 | nt | nt | nt | nt
Cc1ccc(/C=C/C(=O)c2ccc(O)cc2)cc1 | -1 | -94* | nt | 4 | -2 | 0 | -7 | 97* | -22 | 98*
c1nc(CCOC2CCCCO2)cc2cc3c(cc12)OCO3 (configuration not stated) | nt | nt | 0.67 | nt | nt | nt | nt | nt | nt | nt
O=C(O)c1ccc(NCc2cccnc2)cc1 | -2 | 19 | 0.66 | -6 | 1 | -1 | nt | nt | nt | nt
O=C(CNC(=O)c1ccncc1)N/N=C/c1ccc(Br)cc1 | 1 | ? | nt | -11 | 0 | -1 | 3 | 95* | 10 | 94*
CC[n+]1c(/C=C/c2ccc(OC(C)=O)c(OC)c2)ccc2ccccc21 | 0 | 32 | 0.63 | 3 | nt | nt | nt | nt | nt | nt
COc1cccc(Oc2cn[nH]c2-c2ccc(O)cc2O)c1 | 3 | -84* | 0.69 | -1 | 1 | 2 | ? | 98* | ? | 99*
C=CCOc1c(CNc2ccc(C(=O)O)cc2)cccc1OCC | 3 | -89* | 0.78 | -2 | 0 | 1 | 5 | 95* | -2 | 98*
Cc1onc(-c2ccccc2Cl)c1C(=O)NN=C(N)COc1ccc(Cl)cc1 | nt | nt | 0.68 | nt | nt | nt | nt | nt | nt | nt
COC(=O)[C@@]1(Cc2ccccc2)C2c3cc(C(=O)N4CCCC4)n(CCSCCO)c3CC2CN1C(=O)c1ccccc1 (some centres not stated) | nt | nt | 0.7 | nt | nt | nt | nt | nt | nt | nt
O=S(=O)(N=C(Sc1ccccc1)c1ccccc1)c1ccccc1 | nt | nt | 0.66 | nt | nt | nt | nt | nt | nt | nt
Fc1ccc(-c2nnn(Cc3nc4ccccc4s3)n2)cc1 | 3 | -90* | 0.61 | -1 | 2 | 0 | 22 | 98* | 25 | 98*

Compound activity deposited in PubChem BioAssay by several laboratories.
